Screening results as filed in PubChem.
MARV entry inh – inhibitors of Marburg virus binding or cell entry; Potency, µM (top dose mostly 37.8 µM), inactives show top-dose activity change, negative = inhibition, usual class: inhibitors; AID 540276; 300,000 tested, 1.8% active; Marburg virus pseudotyped entry inhibition, cell reporter; calls by dose curve; tested in HEK293 cells; note: potency is the fitted concentration of half-maximal effect; % is set by controls: 0 for no effect and ±100 for the full control effect
Lassa entry inh – inhibitors of Lassa virus binding or cell entry | Lassa virus pseudotype entry inhibition, cell reporter | Potency, µM (highest dose often 37.9 µM), for inactives: at the top dose activity change, negative = inhibition, actives largely listed as inhibitors | 300,000 tested, 1.2% active; calls by dose curve; tested in HEK293 cells; note: potency is the fitted concentration of half-maximal effect; % is set by controls: 0 for no effect and ±100 for the full control effect; nearly all actives have a fitted effect of over 50% in size
HCV inhibitor – HCV inhibition | Huh7.5.1 HCVcc-Cre infection, luciferase reporter, 44 h | Potency, µM (titrated, usually from 41.8 µM), for inactives: top-dose activity change, negative = inhibition, actives largely listed as inhibitors | 340,000 tested, 3.4% active; active = well fitted inhibition curve with a large enough effect; inconclusive = small, poorly fitted or top-dose-only effect, or another doubt; inactive = no such curve, though single readings can be large or run the other way; note: potency is the fitted concentration of half-maximal effect; % is set by controls: 0 for no effect and ±100 for the full control effect
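Whole-lifecycle infectious HCVcc-Cre system; cells 1,000/well, compound then virus (~0.5 moi) added 4 h after plating, 44 h culture. Luciferase read 15 sec following 15 min substrate incubation, room temp.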
CHX counter – counter-screen hit for Shiga toxin inhibitors, cycloheximide. cell reporter, cycloheximide protein synthesis inhibition counterscreen. max response, %. 300,000 tested, 12% active. AID 2314; in the data active = max response mostly above about 13%, no sharp cut-off; inactive = mostly below about 14%; note: read at 38.3 µM for the half of the compounds with a filed dose; 0% is about no effect
FMDV inh – foot and mouth disease virus antiviral activity. Potency, µM (highest dose often 57.9 µM), without a hit: at the highest dose activity change, negative = inhibition, actives largely listed as inhibitors. FMDV antiviral cell-based qHTS. 410,000 tested, 1.2% active. AID 1159524; calls by dose curve; tested in HEK293T cells; note: read-out not given here; potency is the fitted concentration of half-maximal effect; % is set by controls: 0 for no effect and ±100 for the full control effect; nearly all actives have a fitted effect of over 45% in size
Shiga toxin inh – Shiga toxin inhibition | Vero cells, Shiga toxin protein synthesis inhibition reporter | inhibition, % at 38.7 µM | 290,000 tested, 9.2% active | AID 2315; in the data active = inhibition mostly above about 28%, no sharp cut-off; inactive = mostly below about 43%; note: 0% is about no effect
Active calls of the source: *; ? = inconclusive; . = no result shown; ! = not active in a repeat; [ ] = dose if it differs, or a comment. Most compounds without a hit are left out; they make up all but 13% or so of the library.

SMILES | MARV entry inh | Lassa entry inh | HCV inhibitor | CHX counter | FMDV inh | Shiga toxin inh
COc1cc(C(=O)Nc2cc(OC)c(OC)c(OC)c2)ccc1OCc1c(C)noc1C | 4.6% | -20.5% | 11.2µM* | . | -21.0% | .
CCc1ccc(-c2nc(CS(=O)CC(=O)NC3CCCCCC3)c(C)o2)cc1 (centres undefined) | . | . | -18.3% | 14.4* | 11.0% | 14.8
CCOCc1c(C(=O)Nc2cc(OCC)c(N3CCOCC3)cc2OCC)oc2ccccc12 | 1.8%[46.1 µM] | -6.8% | 4.0% | 4.0 | ? | 13.4
CSC1=NSC2=NC(=O)/C(=C/c3coc4ccc(O)cc4c3=O)C(=N)N12 | 0.8% | 14.0% | 0.9% | -2.1 | -25.9% | -29.2
CCOc1ncccc1C(=O)N1CCN(c2ccc(C(F)(F)F)cn2)CC1 | 21.6%[46.1 µM] | -9.0% | -7.2% | -1.8 | 0.0% | 2.5
Cc1nc2sc(C(c3ccco3)N3CCN(c4ccc(F)cc4)CC3)c(O)n2n1 (centres undefined) | . | . | 17.3% | -1.7 | -23.7% | -4.7
CC(=O)c1sc2nc(C)c3c(c2c1N)CCCC3 | 8.8%[46.1 µM] | 11.6% | -67.3% | 20.8* | 14.4% | 54.9
COc1cc(OC)cc(C(=O)Nc2ccc3nc(N4CCCCC4)cc(C)c3c2)c1 | -19.6%[46.1 µM] | ? | . | . | -13.5% | .
COc1ccccc1OCC(=O)c1[nH]c(C)c(C(C)=O)c1C | ? | ? | ? | -1.0 | 20µM* | 10.2
COc1ccc(-c2cc(C(=O)c3c(N)n(C)c(=O)n(C)c3=O)c3ccccc3n2)cc1OC | . | . | -19.4% | 25.0* | 44.4% | 14.1
Oc1ccccc1/C=N/c1c(-c2ccco2)nc2ccccn12 | 19.9% | ? | 9.9% | 6.0 | 1.3% | -10.1
O=C(O)CN1C(=O)/C(=C\c2cc(Br)ccc2OCc2ccccc2F)SC1=S | . | . | 2.2% | 5.5 | -15.3% | 0.5
CCOc1ccccc1NC(=O)CN1C(=O)COc2ccc(S(=O)(=O)Nc3ccccc3)cc21 | . | 10.8%[46.1 µM] | . | . | 4.5% | .
COc1ccc(CNC(=O)Cn2ncn3c(cc4ccccc43)c2=O)cc1 | 19.4%[46.1 µM] | -19.7% | -18.9% | -2.3 | -17.5% | -11.0
Oc1ccc(NC(=S)N=Nc2c(O)[nH]c3ccc(Br)cc23)cc1 | ? | 11.2µM* | -13.8% | 11.7 | -18.8% | 24.2
CCCCCCSc1cccc(-c2nc3cc(C)ccn3c2NCc2ccccc2)c1 | . | . | -21.4% | . | -25.4% | .
O=C(NC(n1ccc(=O)[nH]c1=O)C(Cl)(Cl)Cl)C12CC3CC(CC(C3)C1)C2 (centres undefined) | 0.1%[46.1 µM] | ? | 1.3% | 0.7 | -28.7% | -8.2
Oc1ccc(-[n+]2c(-c3ccccc3)cc(-c3ccccc3)cc2-c2ccccc2)cc1 | . | . | 8.91µM* | . | 10µM* | .
O=C(NCc1ccco1)c1ccc2c(c1)OCCO2 | 37.2%[46.1 µM] | ? | 25.0% | 23.9* | 16.4% | 26.4*
Cc1ccc(NC(=O)C(=O)NCc2ccc(/C=C(/C#N)C(=O)NCc3cccnc3)o2)cc1C | 27.7% | -0.6% | ? | -4.1 | ? | -11.0
CC1Cc2cc(/C(O)=C3/C(=O)C(=O)N(Cc4cccnc4)C3c3cccc(O)c3)ccc2O1 (centres undefined) | . | . | 8.1% | 34.3* | -17.1% | 66.1*
Cc1c(C)c(C)c(S(=O)(=O)NCCC(=O)N2CCN(Cc3ccc(C#N)cc3)CC2)c(C)c1C | . | . | 12.6µM* | . | -14.2% | .
Cc1nc(-c2cccc(NC(=O)C3CCCCC3)c2)cs1 | . | . | ? | 9.1 | 0.0% | 35.7*
CC(=O)c1cc(F)c(N2CCN(CCC#N)CC2)cc1C | -0.3% | 2.3% | -7.0% | -3.3 | 8.5% | -2.7
COc1ccc(C(=O)c2c(C(F)(F)F)oc3c2C(=O)c2ccccc2C3=O)cc1OC | 2.82µM* | 2.51µM* | ? | 10.0 | 10µM* | 3.1
SMILES | MARV entry inh | Lassa entry inh | HCV inhibitor | CHX counter | FMDV inh | Shiga toxin inh
COc1ccc2[nH]cc(/C=N/NS(=O)(=O)c3ccc(C)cc3)c2c1 | . | . | 11.2µM* | 1.0 | -21.2% | 15.3
OC[C@@H]1CN(Cc2ccc(-c3ccccc3)cc2)C[C@H](n2cnc3c(Nc4ccccc4)ncnc32)O1 | . | . | . | . | 31.6µM* | .
Cc1ccc(NC(=O)NCc2cccnc2)cc1 | 20.7%[46.1 µM] | 13.8%[46.1 µM] | 13.0% | 19.0* | 30.8% | 22.0
Cc1csc(NC(=O)CSc2nnc(-c3ccoc3C)o2)n1 | -4.8% | ? | ? | 41.0* | 25.2% | 69.8*
CN(C)CC1CCC/C(=C/c2ccc(Cl)cc2)C1=O (centres undefined) | -3.1% | ? | ? | . | 39.8µM* | .
Cc1ccc(C)c(CN2CCC(CNC(=O)CCc3nnc4ccc(N5CCCCC5)nn34)CC2)c1 | . | . | ? | -1.2 | -16.2% | -9.5
O=C(N/N=C/c1c(O)n(Cc2ccccc2)c(=O)[nH]c1=O)c1ccccc1O | ? | ? | 5.7% | 16.1* | 6.8% | 6.1
C=CCNc1cnn(-c2ccccc2)c(=O)c1Cl | -22.4% | 1.7% | -6.0% | 17.9* | 37.1% | 79.4
COc1cc(C)ccc1OCC(=O)OCC(=O)c1[nH]c(C)c(C(C)=O)c1C | 18.9% | 1.5% | -4.6% | . | -21.9% | .
CC(=O)c1ccc(NC(=O)c2cnn(-c3cccc(F)c3)c2-n2cccc2)cc1 | . | -3.8%[46.1 µM] | . | . | 0.0% | .
CCOC(=O)c1c(C)[nH]c(C2=NNC(=Nc3ccc(OCC)cc3)SC2)c1C | ? | ? | ? | 12.6* | 6.0% | 3.6
CC1=NC(=O)C(N=Nc2ccccc2)N1c1ccccc1 (centres undefined) | -19.9% | ? | 5.9% | 28.6* | 34.6% | 51.9*
NS(=O)(=O)c1ccc(NC(=O)C2Cc3ccccc3CN2C(=O)c2ccco2)cc1 (centres undefined) | 1.2%[46.1 µM] | -10.3% | 5.5% | -6.3 | -8.4% | 14.8
COc1ccc(C(C(C(=O)c2ccco2)N2CCOCC2)N2CCOCC2)cc1 (centres undefined) | 3.2% | 15.0% | 8.3% | 22.8* | 26.6% | 23.2*
Cc1ccc(N/N=C2\CCS(=O)(=O)c3sccc32)cc1 | 16.1%[46.1 µM] | -2.6%[46.1 µM] | -28.1% | 14.9 | 11.9% | 21.4
Cc1ccc(Cc2nc(-c3cccnc3)no2)cc1 | 10.7% | 8.0% | 1.2% | 33.9* | 24.9% | 111.4*
CCN(CC)C(=O)COc1ccc(N(C)S(=O)(=O)c2ccc(NC(C)=O)cc2)cc1 | . | . | -1.3% | 6.4 | -14.6% | 14.6
CCOc1ccc(C(=O)N(Cc2ccc(OC)cc2)Cc2cc3cc(OC)ccc3[nH]c2=O)cc1 | -18.2% | -22.5% | ? | -6.5 | 11.5% | 21.4
COc1ccc(Cl)cc1NC(=O)c1ccc2nc(Cc3ccccc3)oc2c1 | . | -0.9%[46.1 µM] | . | . | -19.6% | .
Cc1ccc2[nH]c(C(=O)N/N=C/c3ccccc3C(=O)O)c(-c3ccccc3)c2c1 | . | . | 3.5% | -6.0 | -14.6% | -2.3
Cc1ccc(NC(=O)Nc2cccs2)cc1 | ? | ? | 3.2% | 28.3* | 50.4% | 64.3*
C=CCN1CC[C@]23CCCCC2[C@H]1Cc1ccc(O)cc13 (some centres undefined) | 7.94µM*! | -7.8% | . | . | . | .
Cc1cc(-c2nnc(SCC(=O)Nc3ccccn3)o2)no1 | ? | -1.6% | 26.7% | 0.4 | -9.8% | -6.8
O=[N+]([O-])c1ccc(O)c(NC(=S)Nc2ccccc2)c1 | 16.1% | 2.2% | -9.7% | 37.2* | 43.1% | 44.7
O=[N+]([O-])c1cccc(-c2cc(-c3cc(Br)ccc3O)[nH]n2)c1 | ? | ? | 10µM* | 24.5* | 28.2µM* | 86.2*
Cc1cccn2c(=O)c(C=NCc3ccccc3)c(NCCO)nc12 | -16.8% | 9.8% | -0.6% | -4.0 | . | -10.1
